Reference: PubChem BioAssay (NCI)
This is part of a sample that, as a whole, favours compounds with a hit. Of some 83,000 tested, about 20% had one in any assay.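 For each line, cells grew in 96-well plates with the test compound present at a single concentration for 48 hours.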 Active and inactive are the calls of the source. How the source made its calls: active means growth percent below 10; inactive means the rest.

Assays:
Assay in all cases: NCI-60 one-dose screen, 48 h (100 = growth as untreated, 0 = no growth, -100 = all killed)
Settings in all cases: 10 µM unless noted
[1] = system: T-47D breast
[2] = system: BT-549 breast
[3] = system: MDA-MB-435 melanoma
[4] = system: SW-620 colon
[5] = system: MCF7 breast
[6] = system: HCT-116 colon
[7] = system: HCC-2998 colon
[8] = system: KM12 colon

Measured: growth

COc1cc2nc(C(=O)N3CCCCC3)cc(Nc3ccccc3)c2cc1OC
inactive: [1] 91.2% | [2] 102% | [3] 104% | [4] 107% | [5] 96.5% | [6] 99.9% | [7] 105% | [8] 99.3%

O=[N+]([O-])c1cccc(C(c2ccccc2)c2ccccc2)c1
inactive: [1] 83.2% | [2] 106% | [3] 99.5% | [4] 87.7% | [5] 106% | [6] 65.6% | [7] 92.5% | [8] 87%

O=C(Nc1ccccc1F)Nc1ccccc1Cl
inactive: [1] 72.5% | [2] 85.7% | [3] 97.4% | [4] 96.2% | [5] 90.5% | [6] 101% | [7] 99.2% | [8] 83.5%

CC[C@@]1(O)C(=O)OCc2c1cc1n(c2=O)Cc2c-1nc1ccccc1c2/C=N/OC(C)(C)C
active: [1] 2.25% | [2] -7.82% | [5] 2.42% | [6] 3.24% | [7] 6.39% | [8] 1.96%
inactive: [3] 13.5% | [4] 11.5%

OCCOCC(F)(F)F
inactive: [1] 104% | [2] 97.7% | [3] 94.4% | [4] 100% | [5] 105% | [6] 106% | [7] 104% | [8] 113%

COc1ccc(-c2nnc(SCC(=O)Nc3ccc(C(=O)/C=C/c4ccccc4)cc3)o2)cc1OC
inactive: [1] 98.7% | [2] 98.3% | [3] 92.7% | [4] 103% | [5] 56% | [6] 51.8% | [7] 116% | [8] 99.6%

Fc1ccc(Nc2ncnc3ccc(-c4cn[nH]c4)cc23)cc1Cl
active: [1] -20.2%
inactive: [2] 58% | [3] 79.8% | [4] 78.1% | [5] 23.3% | [6] 51.2% | [7] 85% | [8] 67.1%

CN1CCN(C(=O)/C=C/c2ccc([N+](=O)[O-])o2)CC1
inactive: [1] 110% | [2] 105% | [3] 72.7% | [4] 82% | [5] 68.7% | [6] 81.6% | [7] 103% | [8] 83.9%

Cn1cnc([N+](=O)[O-])c1N1c2ccncc2Sc2ccncc21
inactive: [1] 86% | [2] 113% | [3] 110% | [4] 95.1% | [5] 101% | [6] 95.7% | [7] 114% | [8] 103%

FC(F)(F)c1cn(CCN2CCOCC2)c2ncnc(Cl)c12
inactive: [1] 95.1% | [2] 93.6% | [3] 56.5% | [4] 53.7% | [5] 97.5% | [6] 15.4% | [7] 75.2% | [8] 101%

Cc1cc(Nc2ccc(Cl)c(Cl)c2)nc(N)n1
inactive: [1] 79.5% | [2] 94.4% | [3] 98.3% | [4] 97.7% | [5] 84.4% | [6] 86.4% | [7] 113% | [8] 91.3%

CN1CCN(CC(=O)N(C)c2ccc(N=C(c3ccccc3)c3c(O)[nH]c4ccc(C#N)cc34)cc2)CC1
inactive: [1] 69.4% | [2] 15.1% | [3] 23.9% | [4] 16.5% | [5] 12.7% | [7] 39.8%
active: [6] 9.41% | [8] 9.43%

O=[N+]([O-])c1ccccc1NC1c2ccccc2Oc2ccccc21
active: [3] -47.7%
inactive: [1] 76.5% | [2] 54.8% | [4] 19.8% | [5] 57.1% | [6] 30.3% | [7] 66% | [8] 26.3%

O=C(Nc1cccc(-n2ccc3c(NC(=O)c4ccccc4)nccc32)c1)Nc1ccc(Cl)c(C(F)(F)F)c1
active: [2] -5.15% | [3] -15.4% | [6] 3.34% | [8] -16.4%
inactive: [1] 54.3% | [4] 25.2% | [5] 19.5% | [7] 17.2%

CC(C)CNCC(O)COc1ccc(C(C)(C)c2ccc(OCC(O)CNCC(C)C)cc2)cc1 (centres undefined)
active: [1] -31.3% | [3] 7.56% | [4] 1.07% | [6] 0.347% | [7] -24.5%
inactive: [2] 69.4% | [5] 10.3% | [8] 37.1%

COc1cc(/C=C/C(=O)c2ccc(Oc3ncnc4ccccc34)cc2)cc(OC)c1OC
inactive: [1] 35.9% | [2] 58% | [3] 50.6% | [4] 53.2% | [5] 27% | [6] 52.8% | [7] 108% | [8] 19.4%

Nc1nccc2c1ccn2-c1ccc(NC(=O)Nc2cccc(C(F)(F)F)c2)cc1
inactive: [1] 85.1% | [2] 96.5% | [3] 96.6% | [4] 103% | [5] 86.8% | [6] 76.8% | [7] 115% | [8] 75.1%

COc1cc(NC(=O)C#Cc2ccccc2)c(OC)cc1Cl
inactive: [1] 71.1% | [2] 51.3% | [3] 59.3% | [4] 23.9% | [5] 22.6% | [6] 21.9% | [7] 90.9% | [8] 49.7%

Cc1ccc2nc(-c3ccc(-n4on4-c4ccc(/C=C/c5ccc(-n6on6-c6ccc(-c7nc8ccc(C)cc8s7)cc6)cc5S(=O)(=O)O)c(S(=O)(=O)O)c4)cc3)sc2c1
inactive: [1] 95.5% | [2] 114% | [3] 110% | [4] 117% | [5] 110% | [6] 103% | [7] 107% | [8] 103%

Cc1ccc2c(C3C(C#N)=C(N)Oc4cc5ccccc5cc43)cc(=O)oc2c1 (centres undefined)
active: [3] -48.2%
inactive: [1] 35.9% | [2] 47.9% | [4] 27.1% | [5] 17.9% | [6] 15.9% | [7] 58.9% | [8] 24.1%

Cn1c2ccccc2c2ssc(=S)c21
inactive: [1] 87.3% | [2] 110% | [3] 91.7% | [4] 105% | [5] 92.9% | [6] 101% | [7] 101% | [8] 99.7%

O=C(O)c1cccc2oc(-c3ccccc3O)nc12
inactive: [1] 52.2% | [2] 75.5% | [3] 71.3% | [4] 47.3% | [5] 59.1% | [6] 36.8% | [7] 44.7% | [8] 46%

COc1ccc(-c2nn(-c3ccc(NC(=O)Nc4cc(C(F)(F)F)cc(C(F)(F)F)c4)cc3)cc2-c2ccncc2)cc1Cl
active: [3] 8.04% | [6] 2.45% | [8] 7.63%
inactive: [1] 25.3% | [2] 17.5% | [4] 19.5% | [5] 15.5% | [7] 12.3%

N#Cc1c(N)nc(Cl)c(C#N)c1C(=O)c1ccccc1
inactive: [1] 42.4% | [2] 24.9% | [3] 14.6% | [4] 43.3% | [5] 18.9% | [6] 30.2% | [7] 76.5% | [8] 28%

CCCCN(CCCC)c1ccc(C(=N)c2ccc(N(C)C)cc2)cc1
active: [1] -23.3% | [2] -72.4% | [3] -74.1% | [4] -85.2% | [5] -52.9% | [6] -100% | [7] -47.5% | [8] -50.5%

O=C1c2ccccc2OC=C(c2ccccc2)N1CCCCNc1ccc(F)cc1
inactive: [1] 36.3% | [2] 59.1% | [3] 108% | [4] 103% | [5] 85.6% | [6] 59.4% | [7] 104% | [8] 84.4%

CO[C@H]1/C=C/C=C/C=C/C[C@H](OC(=O)[C@@H](C)NC(=O)C2CCCCC2)[C@H](C)[C@@H](O)/C(C)=C\CCC2=CC(=O)C=C(NC(=O)C1)C2=O
active: [1] -15.1% | [2] -19.6% | [3] -29.1% | [4] 2.69% | [5] -11% | [6] -18.4% | [7] -19.2% | [8] -9.05%

O=C(Nc1ccc(-n2cc(-c3ccncc3)c(-c3ccc(O)c(Cl)c3)n2)cc1)c1ccc(Cl)c(Cl)c1
inactive: [1] 36.5% | [2] 29.3% | [3] 27.1% | [4] 37.3% | [5] 28.5% | [6] 12.3% | [7] 33.2% | [8] 24.6%
